We go through eight compounds from PubChem BioAssay (NCI).

This is part of a sample that, as a whole, favours compounds with a hit. Of some 83,000 tested, about 20% had one in any assay.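 48-hour exposure, single concentration, 96-well plates; percent growth endpoint where 0 means no net growth. Active: below 10.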 Unmarked numbers belong to inactive results. Activity calls are given as the source filed them.

What all share (assay): NCI-60 one-dose screen, 48 h (100 = growth as untreated, 0 = no growth, -100 = all killed)
The test system of test [1] is NCI-H23 lung. The following applies: 10 µM unless noted.
Test [2] has as its system NCI-H226 lung. The following applies: 10 µM unless noted.
The test system of test [3] is NCI-H322M lung. The following applies: 10 µM unless noted.
Test [4] concerns NCI-H460 lung. The following applies: 10 µM unless noted.
Test [5] relates to HOP-92 NSCLC. Conditions: 10 µM.
Test [6] has as its system NCI-H522 lung. The following applies: 10 µM.
The subject of test [7] is A549/ATCC NSCLC. The following applies: 10 µM unless noted.
The test system of test [8] is 786-0 renal. The following applies: 10 µM unless noted.
Test [9] has as its system COLO 205 colon. The following applies: 10 µM unless noted.
The test system of test [10] is DU-145 prostate. The following applies: 10 µM unless noted.
In test [11] the test system is K-562 leukemia. Conditions: 10 µM unless noted.
Test [12] deals with MALME-3M melanoma. Conditions: 10 µM unless noted.
The test system of test [13] is MDA-MB-231 breast. Conditions: 10 µM unless noted.
The subject of test [14] is RXF 393 renal. Conditions: 10 µM unless noted.
In test [15] the test system is SF-268 CNS. The following applies: 10 µM unless noted.
The test system of test [16] is SF-295 CNS. The following applies: 10 µM unless noted.
Test [17] deals with SF-539 CNS. The following applies: 10 µM unless noted.
Test [18] relates to UACC-257 melanoma. The following applies: 10 µM unless noted.
Test [19] relates to M14 melanoma. The following applies: 10 µM unless noted.

For `COC(=O)c1ccc2[nH]c(O)c(C(=Nc3ccc(N(C)C(=O)CN4CCN(C)CC4)cc3)c3ccc4c(c3)OCO4)c2c1`, the growth in [1] is 5.66% (active); in test [2], 23.3%; in [3], 21%; in test [4], 8.35% (active); in [5], 36.9%; in test [6] it was 2.17% (active). In addition, the growth was 5.98% (active) in test [7]; 14.4% in test [8]; -54.4% (active) in test [9]; 7.84% (active) in test [10]; 4.82% (active) in [11]; -5.19% (active) in [12]. In addition, the growth is 12.5% in [13]; -56.9% (active) in test [14]; 11.5% in test [15]; 27.5% in test [16]; -19% (active) in test [17]; 31.5% in test [18]. Besides, the growth in test [19] is 10.5%.
On to `CC(=O)Nc1ccc(C(=O)/C=C/c2ccc(N(C)C)cc2)cc1`, for which the growth in [1] was 93.9%; in [2], 96.9%; in [3], 106%; in test [4] it was 97.6%; in test [5] it was 101%; in test [6], 76.6%. Also, the growth in test [7] was 93.9%; in test [8] it was 96.7%; in test [9] it was 106%; in test [10], 98.2%; in [11], 98.2%; in test [12] it was 88.9%. Besides, the growth in [13] is 104%; in test [14], 99.1%; in test [15] it was 93.7%; in test [16], 99%; in test [17], 106%; in test [18], 95.5%. The growth in test [19] is 99.4%.
Consider `CCOc1ccc(/C=N/NC(=O)c2cccc3ccccc23)cc1OCC`, for which the growth was 92.3% in [1]; 96.7% in test [2]; 119% in test [3]; 101% in [4]; 68.5% in test [5]; 87.4% in test [6]. Besides, the growth in test [7] was 96.6%; in test [8] it was 102%; in [9], 110%; in test [10], 106%; in [11], 80.7%; in [12], 114%. The growth is 96% in test [13]; 109% in [14]; 108% in test [15]; 89.1% in test [16]; 105% in test [17]; 109% in [18]. For the same compound, the growth in test [19] is 123%.
For the compound `NC(N)=N/N=C/c1cccc(Br)c1`, the growth in test [1] was 97.6%; in test [2], 88.7%; in test [3], 91.2%; in test [4], 104%; in [5], 88.9%; in test [6] it was 100%. In addition, the growth in test [7] was 98.8%; in test [8], 94.2%; in [9] it was 90.2%; in [10], 118%; in test [11], 93.6%; in test [12], 100%. Further, the growth in test [13] was 105%; in [14] it was 95.8%; in [16], 99.3%; in [17], 101%; in test [18], 106%; in test [19], 92.8%.
For `CC1C(=O)CCCC1=O`, the growth is 113% in test [1]; 121% in [2]; 99.4% in test [3]; 120% in test [4]; 106% in test [5]; 90.9% in test [6]. The growth was 102% in test [7]; 103% in test [8]; 114% in [9]; 124% in [10]; 103% in [11]; 98.4% in test [12]. The growth in test [13] is 101%; in [14], 134%; in [15], 112%; in test [16], 104%; in test [17], 98.9%; in test [18], 108%. The growth in test [19] was 111%.
Regarding `Cc1ccc2c(c1)C(=O)CCS2`, the growth in test [1] was 100%; in [2], 101%; in [3], 93.5%; in test [4], 117%; in test [5], 89.1%; in [6], 95.2%. In addition, the growth in test [7] was 97.2%; in test [8], 101%; in test [9], 98.2%; in [10], 107%; in [11], 114%; in test [12], 85%. In addition, the growth in test [13] is 94.2%; in test [14] it was 115%; in test [15], 112%; in [16], 108%; in test [17], 87.3%; in test [18] it was 102%. In addition, in test [19], the growth was 96.1%.
Take `Cc1nc(NC(=O)NC2CCCCC2)sc1C(=O)NN`: the growth in test [1] was 101%; in [2], 103%; in test [3], 101%; in test [4], 112%; in test [5], -17.1% (active); in test [6], 0.452% (active). Besides, the growth was 102% in [7]; 113% in test [8]; 119% in test [9]; 109% in [10]; 154% in test [11]; -7.04% (active) in test [12]. Moreover, the growth in test [13] was 97.9%; in [14] it was 112%; in test [15], 101%; in [16], 103%; in test [17], 113%; in test [18], 101%. The growth in test [19] was 94.9%.
Take `CCOc1nc(-c2ccccc2)cc2c(O)c(C(=O)N/N=C/c3ccccc3O)[nH]c(=O)c12`: the growth in [1] is 62.7%; in [2] it was 106%; in [3], 107%; in [4], 107%; in [5] it was 82.8%; in test [6], 81.9%. Further, the growth in test [7] is 85.3%; in [8], 103%; in test [9], 105%; in test [10], 97.6%; in [11], 115%; in test [12] it was 119%. The growth in test [13] was 101%; in test [14], 81.3%; in test [15], 79.6%; in [16], 103%; in [17], 117%; in [18], 88.6%. For the same compound, the growth in test [19] is 101%.
